Results published in the supplement of paper PMC10849652.
Targets with a hit are over-represented here; the source holds about 8,800 in all. About 0.5% of all pairs of compound and target were hits. Unmarked numbers belong to inactive results.

How the values were obtained:
Assay in all cases: log2 fold change, soluble protein after heating vs DMSO (PISA); higher = thermal stabilisation; K562 lysate, 10 uM; active = over 0.2 and 3.5 SD of the protein, either way, in both replicates (recomputed)
nilotinib = compound: Cc1cn(-c2cc(NC(=O)c3ccc(C)c(Nc4nccc(-c5cccnc5)n4)c3)cc(C(F)(F)F)c2)cn1 [nilotinib]
Summary of the method: (§1)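 Pellets of K562 cells were dounce-homogenised in PBS pH 7.4 with 1 mM MgCl2, and the crude extract was held at 1 mg/mL protein for a 30 min treatment with 10 μM compound. Aliquots were heated for 3 min over 48°C-58°C and pooled before NP-40 was added to 0.5% at 4°C. The supernatant from 21,000xg for 90 min was quantified by TMTpro 16plex LC-MS/MS with channel sums equalised. Values are reported from duplicates as log-two fold change in thermal stability relative to solvent controls.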

[1] = compound: Cc1nc(Nc2n[nH]c3c2CN(C(=O)N[C@H](CN(C)C)c2ccccc2)C3(C)C)c2sccc2n1
Summary of the method: as §1

dasatinib = compound: Cc1nc(Nc2ncc(C(=O)Nc3c(C)cccc3Cl)s2)cc(N2CCN(CCO)CC2)n1 [dasatinib]
Summary of the method: as §1

[2] = compound: Cc1ncc(-c2ccnc(Nc3ccc(S(C)(=O)=O)cc3)n2)n1C(C)C
Summary of the method: as §1

[3] = compound: Cn1cc(-c2ccc3c(c2)CCN3C(=O)Cc2cccc(C(F)(F)F)c2)c2c(N)ncnc21
Summary of the method: as §1

quisinostat = compound: Cn1cc(CNCC2CCN(c3ncc(C(=O)NO)cn3)CC2)c2ccccc21 [quisinostat]
Summary of the method: as §1

tipifarnib = compound: Cn1cncc1[C@@](N)(c1ccc(Cl)cc1)c1ccc2c(c1)c(-c1cccc(Cl)c1)cc(=O)n2C [tipifarnib]
Summary of the method: as §1

[4] = compound: NC(=O)Nc1cc(-c2cccc(F)c2)sc1C(=O)N[C@H]1CCCNC1
Summary of the method: as §1

[5] = compound: NC(=O)c1cnc(N[C@@H]2CCCC[C@@H]2N)nc1Nc1cccc(-n2nccn2)c1
Summary of the method: as §1

[6] = compound: NC1(c2ccc(-c3nc4ccn5c(=O)[nH]nc5c4cc3-c3ccccc3)cc2)CCC1
Summary of the method: as §1

[7] = compound: NCC(=O)Nc1ccc(-n2nc(C(F)(F)F)cc2-c2ccc3c(ccc4ccccc43)c2)cc1
Summary of the method: as §1

vorinostat = compound: O=C(CCCCCCC(=O)Nc1ccccc1)NO [vorinostat]
Summary of the method: as §1

silmitasertib = compound: O=C(O)c1ccc2c(c1)nc(Nc1cccc(Cl)c1)c1ccncc12 [silmitasertib]
Summary of the method: as §1

[8] = compound: O=C1NC(=O)C(c2cnc3ccccn23)=C1c1cn2c3c(cc(F)cc13)CN(C(=O)N1CCCCC1)CC2
Summary of the method: as §1

entospletinib = compound: c1cn2cc(-c3ccc4cn[nH]c4c3)nc(Nc3ccc(N4CCOCC4)cc3)c2n1 [entospletinib]
Summary of the method: as §1

UniProt P31947, sequence (P31947 whole entry, looked up): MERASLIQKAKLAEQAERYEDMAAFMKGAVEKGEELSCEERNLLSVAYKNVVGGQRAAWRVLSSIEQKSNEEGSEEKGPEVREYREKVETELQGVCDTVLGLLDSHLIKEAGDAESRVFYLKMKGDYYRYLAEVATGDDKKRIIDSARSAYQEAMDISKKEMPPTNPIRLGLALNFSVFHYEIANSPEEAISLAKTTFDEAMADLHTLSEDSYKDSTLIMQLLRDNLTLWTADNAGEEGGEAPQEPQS
UniProt Q9UPR3, sequence (Q9UPR3 whole entry, looked up): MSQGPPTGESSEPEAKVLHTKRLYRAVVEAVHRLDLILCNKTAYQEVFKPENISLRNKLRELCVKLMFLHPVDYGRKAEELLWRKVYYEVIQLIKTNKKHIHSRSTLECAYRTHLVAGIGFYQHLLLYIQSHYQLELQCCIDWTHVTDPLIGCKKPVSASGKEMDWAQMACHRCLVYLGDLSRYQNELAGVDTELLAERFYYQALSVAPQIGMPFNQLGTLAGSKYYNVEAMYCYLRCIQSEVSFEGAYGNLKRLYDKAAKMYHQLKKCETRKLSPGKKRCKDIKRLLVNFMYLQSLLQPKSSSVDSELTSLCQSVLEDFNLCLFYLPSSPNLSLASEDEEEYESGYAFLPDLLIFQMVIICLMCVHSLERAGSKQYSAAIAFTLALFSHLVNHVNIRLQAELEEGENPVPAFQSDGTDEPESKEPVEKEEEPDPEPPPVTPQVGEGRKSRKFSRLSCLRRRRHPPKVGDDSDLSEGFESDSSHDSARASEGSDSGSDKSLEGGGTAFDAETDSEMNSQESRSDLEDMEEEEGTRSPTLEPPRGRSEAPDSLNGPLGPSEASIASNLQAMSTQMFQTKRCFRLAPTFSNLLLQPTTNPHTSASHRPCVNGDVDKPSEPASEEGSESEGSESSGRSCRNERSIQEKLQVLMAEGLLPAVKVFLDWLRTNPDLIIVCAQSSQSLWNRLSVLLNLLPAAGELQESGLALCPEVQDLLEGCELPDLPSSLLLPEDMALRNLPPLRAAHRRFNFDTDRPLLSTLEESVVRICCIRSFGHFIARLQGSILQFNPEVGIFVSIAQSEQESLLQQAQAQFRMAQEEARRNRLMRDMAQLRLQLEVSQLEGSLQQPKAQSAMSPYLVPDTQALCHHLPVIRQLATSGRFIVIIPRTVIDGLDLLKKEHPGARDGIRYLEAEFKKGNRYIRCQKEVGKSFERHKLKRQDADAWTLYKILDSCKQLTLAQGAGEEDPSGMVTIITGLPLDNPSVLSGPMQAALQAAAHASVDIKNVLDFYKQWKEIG
UniProt P62306, sequence (P62306 whole entry, looked up): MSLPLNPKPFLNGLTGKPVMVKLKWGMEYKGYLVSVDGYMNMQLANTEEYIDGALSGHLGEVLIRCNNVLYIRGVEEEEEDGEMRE
UniProt Q16594, sequence (Q16594 whole entry, looked up): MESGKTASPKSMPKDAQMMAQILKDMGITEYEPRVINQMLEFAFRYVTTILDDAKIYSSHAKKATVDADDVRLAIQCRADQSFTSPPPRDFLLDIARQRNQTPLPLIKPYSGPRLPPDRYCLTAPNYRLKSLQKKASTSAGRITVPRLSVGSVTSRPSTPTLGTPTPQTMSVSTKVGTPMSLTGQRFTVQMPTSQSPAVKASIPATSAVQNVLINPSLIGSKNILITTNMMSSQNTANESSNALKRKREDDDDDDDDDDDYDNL
UniProt Q9NRP7, sequence (Q9NRP7 whole entry, looked up): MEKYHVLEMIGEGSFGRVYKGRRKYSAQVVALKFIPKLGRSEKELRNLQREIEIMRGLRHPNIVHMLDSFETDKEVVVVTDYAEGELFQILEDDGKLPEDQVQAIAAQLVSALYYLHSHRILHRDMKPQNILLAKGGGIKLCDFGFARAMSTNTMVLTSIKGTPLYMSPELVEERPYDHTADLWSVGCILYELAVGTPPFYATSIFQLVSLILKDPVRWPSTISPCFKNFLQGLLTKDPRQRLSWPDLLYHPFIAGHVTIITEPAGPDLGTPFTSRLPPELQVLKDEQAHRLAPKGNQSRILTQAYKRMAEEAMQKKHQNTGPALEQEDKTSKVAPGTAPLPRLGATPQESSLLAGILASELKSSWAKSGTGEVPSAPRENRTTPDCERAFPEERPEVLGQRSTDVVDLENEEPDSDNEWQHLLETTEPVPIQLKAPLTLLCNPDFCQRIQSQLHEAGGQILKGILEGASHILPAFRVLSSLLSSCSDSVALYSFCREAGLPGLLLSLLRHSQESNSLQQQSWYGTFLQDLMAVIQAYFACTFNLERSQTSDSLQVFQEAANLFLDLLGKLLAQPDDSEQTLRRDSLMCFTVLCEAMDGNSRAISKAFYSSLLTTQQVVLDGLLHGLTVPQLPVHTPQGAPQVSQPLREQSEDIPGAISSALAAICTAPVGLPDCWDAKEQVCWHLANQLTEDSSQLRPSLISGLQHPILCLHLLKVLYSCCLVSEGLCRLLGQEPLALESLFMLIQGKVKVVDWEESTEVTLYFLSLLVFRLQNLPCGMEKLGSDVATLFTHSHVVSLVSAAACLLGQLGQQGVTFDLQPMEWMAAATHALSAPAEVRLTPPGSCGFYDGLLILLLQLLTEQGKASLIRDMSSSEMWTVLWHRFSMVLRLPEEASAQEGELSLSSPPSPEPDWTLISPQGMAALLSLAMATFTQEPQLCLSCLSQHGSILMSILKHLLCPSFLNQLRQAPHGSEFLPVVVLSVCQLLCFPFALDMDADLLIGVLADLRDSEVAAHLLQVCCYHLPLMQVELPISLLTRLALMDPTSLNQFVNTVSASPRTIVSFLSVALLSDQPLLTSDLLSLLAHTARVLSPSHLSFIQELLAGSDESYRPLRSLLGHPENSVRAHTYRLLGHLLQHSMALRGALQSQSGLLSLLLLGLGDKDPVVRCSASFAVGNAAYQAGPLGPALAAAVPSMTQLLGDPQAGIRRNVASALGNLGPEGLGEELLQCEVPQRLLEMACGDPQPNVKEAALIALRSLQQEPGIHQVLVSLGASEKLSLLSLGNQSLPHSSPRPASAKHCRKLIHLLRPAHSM
UniProt Q13309, sequence (Q13309 whole entry, looked up): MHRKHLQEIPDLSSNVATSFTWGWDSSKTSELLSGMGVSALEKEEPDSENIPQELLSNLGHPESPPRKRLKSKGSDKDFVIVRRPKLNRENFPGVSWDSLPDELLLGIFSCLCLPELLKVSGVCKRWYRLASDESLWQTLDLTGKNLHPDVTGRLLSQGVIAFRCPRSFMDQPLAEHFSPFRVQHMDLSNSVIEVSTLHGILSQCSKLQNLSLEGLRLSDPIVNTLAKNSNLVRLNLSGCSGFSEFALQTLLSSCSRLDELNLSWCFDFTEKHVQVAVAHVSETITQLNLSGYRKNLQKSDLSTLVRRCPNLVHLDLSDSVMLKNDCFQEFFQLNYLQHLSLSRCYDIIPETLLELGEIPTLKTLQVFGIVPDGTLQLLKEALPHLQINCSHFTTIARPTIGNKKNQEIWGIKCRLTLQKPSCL

Row | Target | log2 fold change (nilotinib) | log2 fold change [1] | log2 fold change (dasatinib) | log2 fold change [2] | log2 fold change [3] | log2 fold change (quisinostat) | log2 fold change (tipifarnib) | log2 fold change [4] | log2 fold change [5] | log2 fold change [6] | log2 fold change [7] | log2 fold change (vorinostat) | log2 fold change (silmitasertib) | log2 fold change [8] | log2 fold change (entospletinib)
1 | SKP2 (UniProt Q13309) | 0.047 | -0.044 | -0.004 | 0.003 | 0.045 | -0.193 | -0.035 | 0.295 | -0.015 | -0.044 | -0.07 | -0.203 | 0.012 | 0.009 | -0.103
2 | SMG5 (UniProt Q9UPR3) | -0.058 | 0.034 | 0.003 | -0.054 | 0.03 | 0.013 | -0.115 | 0.097 | 0.048 | -0.027 | 0.04 | -0.381 (active) | -0.024 | 0.024 | -0.023
3 | SFN (UniProt P31947) | -0.036 | -0.007 | 0.088 | -0.007 | 0.008 | 0.077 | 0.052 | -0.048 | -0.023 | 0.035 | -0.001 | 0.107 | -0.032 | -0.026 | 0.045
4 | STK36 (UniProt Q9NRP7) | 0.081 | -0.179 | -0.142 | -0.02 | -0.113 | -1.31 (active) | -0.059 | 0.059 | 0.117 | -0.265 | 0.283 | 0.143 | -0.032 | 0.101 | -0.031
5 | TAF9 (UniProt Q16594) | -0.043 | 0.049 | -0.017 | -0.003 | 0.021 | -0.055 | -0.029 | 0.013 | 0.084 | -0.024 | 0.002 | -0.099 | -0.011 | -0.003 | -0.017
6 | SNRPF (UniProt P62306) | -0.044 | 0.063 | 0.005 | 0.013 | -0.156 | -0.276 | -0.037 | 0 | -0.044 | 0.013 | -0.019 | -0.014 | -0.001 | -0.01 | -0.016
